Data from PubChem BioAssay.
Active and inactive are the calls of the source.

Experiments:
[1] = binders of probe aFSTL3 on microarray, primary screen, stem cell growth factor project, biochemical, small-molecule microarray, fluorescence 635/667 (AID 1064); details: higher = more signal;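 note: measures binding of the biotinylated anti-FSTL3 antibody to printed compounds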
[2] = binders from COS7 lysate, DM2A8 probe, primary screen, torsin A project, cell lysate, small-molecule microarray, fluorescence 635/667 (AID 1065); details: higher = more signal, COS7 lysate expressing mutant human TOR1A
[3] = binders of probe aFGF2 on microarray, primary screen, stem cell growth factor project, biochemical, small-molecule microarray, fluorescence 635/667 (AID 1067); details: higher = more signal;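 note: measures binding of biotinylated aFGF2 protein to printed compounds on slides; z-score merges feature fluorescence and signal-to-noise across triplicate slides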
[4] = binders of probe aFGF10 on microarray, primary screen, stem cell growth factor project, biochemical, small-molecule microarray, fluorescence 635/667 (AID 1071); details: higher = more signal;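 note: score merges 667 nm spot intensity and signal to noise from triplicate slides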
[5] = target: Neurogenic locus notch homolog protein 2 (Homo sapiens) (UniProt Q04721); experiment: Notch2 binders on small-molecule microarrays, primary screen, biochemical, small-molecule microarray, 635 nm fluorescence, stem cell growth factors (AID 1073); details: Notch2 binding, higher = more signal
Sequence of Neurogenic locus notch homolog protein 2 (Homo sapiens) (Q04721 whole entry, looked up, canonical isoform): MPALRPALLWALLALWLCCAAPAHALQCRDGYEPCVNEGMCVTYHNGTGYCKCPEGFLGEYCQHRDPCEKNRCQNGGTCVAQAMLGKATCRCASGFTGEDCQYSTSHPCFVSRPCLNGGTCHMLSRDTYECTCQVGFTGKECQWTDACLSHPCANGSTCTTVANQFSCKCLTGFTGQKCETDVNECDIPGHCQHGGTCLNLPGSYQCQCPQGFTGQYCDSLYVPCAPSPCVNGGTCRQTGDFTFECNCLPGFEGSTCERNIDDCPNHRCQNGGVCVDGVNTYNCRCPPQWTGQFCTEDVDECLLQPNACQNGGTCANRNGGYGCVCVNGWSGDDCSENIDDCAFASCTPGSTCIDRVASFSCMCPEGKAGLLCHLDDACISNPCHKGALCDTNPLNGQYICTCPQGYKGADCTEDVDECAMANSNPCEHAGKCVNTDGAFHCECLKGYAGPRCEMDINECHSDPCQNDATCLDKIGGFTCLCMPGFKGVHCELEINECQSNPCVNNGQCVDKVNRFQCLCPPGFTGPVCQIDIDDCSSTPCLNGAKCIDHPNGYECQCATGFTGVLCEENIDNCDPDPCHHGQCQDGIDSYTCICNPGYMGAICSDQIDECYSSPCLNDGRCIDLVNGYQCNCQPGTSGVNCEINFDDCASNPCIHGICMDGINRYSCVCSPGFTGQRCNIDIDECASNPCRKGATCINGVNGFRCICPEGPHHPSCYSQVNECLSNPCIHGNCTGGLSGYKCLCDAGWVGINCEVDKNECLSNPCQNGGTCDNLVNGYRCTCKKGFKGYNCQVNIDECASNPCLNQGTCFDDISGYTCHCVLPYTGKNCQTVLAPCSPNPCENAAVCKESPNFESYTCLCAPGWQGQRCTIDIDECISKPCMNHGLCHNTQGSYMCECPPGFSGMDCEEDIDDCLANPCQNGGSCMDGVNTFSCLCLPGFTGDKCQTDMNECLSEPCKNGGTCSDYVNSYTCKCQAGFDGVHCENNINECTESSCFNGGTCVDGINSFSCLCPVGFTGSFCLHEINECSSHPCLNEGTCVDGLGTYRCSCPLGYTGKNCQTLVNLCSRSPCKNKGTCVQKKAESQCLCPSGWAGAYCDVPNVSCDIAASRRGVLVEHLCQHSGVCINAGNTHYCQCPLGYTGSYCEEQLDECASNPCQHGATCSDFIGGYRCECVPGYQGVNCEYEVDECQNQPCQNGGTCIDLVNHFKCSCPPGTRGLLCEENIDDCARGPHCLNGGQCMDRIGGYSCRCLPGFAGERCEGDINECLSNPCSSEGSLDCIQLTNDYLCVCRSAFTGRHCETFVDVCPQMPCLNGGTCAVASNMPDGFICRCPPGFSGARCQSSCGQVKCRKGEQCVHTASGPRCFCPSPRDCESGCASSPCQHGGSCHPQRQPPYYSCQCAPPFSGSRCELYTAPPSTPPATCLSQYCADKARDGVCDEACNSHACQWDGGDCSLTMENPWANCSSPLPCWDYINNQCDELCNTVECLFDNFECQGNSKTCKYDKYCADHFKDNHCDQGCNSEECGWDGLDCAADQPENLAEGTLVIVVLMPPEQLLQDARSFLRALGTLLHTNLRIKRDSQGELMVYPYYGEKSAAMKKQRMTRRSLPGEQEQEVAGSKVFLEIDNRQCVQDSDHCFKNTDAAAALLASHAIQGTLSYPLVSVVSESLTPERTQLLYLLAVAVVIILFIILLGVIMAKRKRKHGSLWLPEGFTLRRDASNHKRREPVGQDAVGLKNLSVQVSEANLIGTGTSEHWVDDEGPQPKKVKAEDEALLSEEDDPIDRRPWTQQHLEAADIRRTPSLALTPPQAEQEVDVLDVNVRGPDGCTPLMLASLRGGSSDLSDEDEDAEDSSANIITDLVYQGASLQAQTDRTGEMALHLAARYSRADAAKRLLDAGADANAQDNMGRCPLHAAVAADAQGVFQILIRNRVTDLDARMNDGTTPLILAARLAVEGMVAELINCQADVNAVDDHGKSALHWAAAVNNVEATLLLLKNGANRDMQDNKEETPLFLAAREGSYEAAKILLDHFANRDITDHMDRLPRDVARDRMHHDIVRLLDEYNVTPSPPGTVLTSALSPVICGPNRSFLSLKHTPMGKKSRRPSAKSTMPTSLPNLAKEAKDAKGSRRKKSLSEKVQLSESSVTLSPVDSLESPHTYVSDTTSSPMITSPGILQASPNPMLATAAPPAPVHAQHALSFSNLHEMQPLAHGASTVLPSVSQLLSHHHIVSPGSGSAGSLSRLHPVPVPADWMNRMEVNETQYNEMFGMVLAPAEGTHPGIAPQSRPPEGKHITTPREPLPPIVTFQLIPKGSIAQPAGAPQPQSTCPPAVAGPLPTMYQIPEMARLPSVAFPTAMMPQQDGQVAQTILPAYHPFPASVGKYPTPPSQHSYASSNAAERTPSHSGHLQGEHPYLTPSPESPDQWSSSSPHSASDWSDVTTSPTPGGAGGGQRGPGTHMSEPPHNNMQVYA

[6] = target: Pro-neuregulin-1, membrane-bound isoform (Homo sapiens) (UniProt Q02297); experiment: NRG1 binders on small-molecule microarrays, primary screen, psychiatric disease protein project, biochemical, small-molecule microarray, fluorescence 635/667 (AID 1075); details: NRG1 binding, 635 nm fluorescence, higher = more signal;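 note: score combines 667 nm spot fluorescence with signal to noise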
Sequence of Pro-neuregulin-1, membrane-bound isoform (Homo sapiens) (Q02297 whole entry, looked up, the tested form may be a part, canonical isoform): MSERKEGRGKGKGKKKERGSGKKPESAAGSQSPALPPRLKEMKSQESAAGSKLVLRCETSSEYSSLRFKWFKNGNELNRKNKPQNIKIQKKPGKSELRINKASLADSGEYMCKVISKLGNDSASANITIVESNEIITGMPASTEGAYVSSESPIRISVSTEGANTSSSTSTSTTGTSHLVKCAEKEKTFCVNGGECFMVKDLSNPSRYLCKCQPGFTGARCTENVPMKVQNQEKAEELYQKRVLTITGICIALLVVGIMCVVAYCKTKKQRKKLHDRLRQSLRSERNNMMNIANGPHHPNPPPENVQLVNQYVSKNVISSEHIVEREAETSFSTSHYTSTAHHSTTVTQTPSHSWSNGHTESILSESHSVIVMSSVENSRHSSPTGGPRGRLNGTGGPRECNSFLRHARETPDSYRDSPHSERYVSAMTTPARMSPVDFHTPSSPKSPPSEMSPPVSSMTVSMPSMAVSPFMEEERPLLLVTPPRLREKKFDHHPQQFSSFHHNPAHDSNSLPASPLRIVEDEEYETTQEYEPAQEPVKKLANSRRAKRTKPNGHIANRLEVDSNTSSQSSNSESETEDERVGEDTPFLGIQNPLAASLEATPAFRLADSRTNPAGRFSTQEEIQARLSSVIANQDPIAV

[7] = test system: Neuregulin-1 EGF-like domain; experiment: binders of neuregulin-1 EGF-like domain, primary screen, biochemical, small-molecule microarray, 635 nm fluorescence (AID 1081); details: small-molecule microarray binding, higher = more signal;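 note: binding of the protein to compounds printed on small-molecule microarray slides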
[8] = FRG1 promoter luciferase signal modulators, primary screen, FRG1 inhibition for FSHD, cell-based, C2C12 myotubes, firefly/Renilla luciferase, luminescence (AID 1084); details: higher = more signal, called active from +8 up or from −8 down
[9] = binders of probe aFST on microarray, primary screen, stem cell growth factor project, biochemical, small-molecule microarray, fluorescence 635/667 (AID 1086); details: higher = more signal;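 note: score merges 667 nm fluorescence with signal-to-noise of each printed compound spot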
[10] = binders of probe aHhip on microarray, primary screen, stem cell growth factor project, biochemical, small-molecule microarray, fluorescence 635/667 (AID 1087); details: higher = more signal;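 note: score merges spot fluorescence at 667nm with spot signal to noise ratio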

SMILES | composite z-score [1] | composite z-score [2] | composite z-score [3] | composite z-score [4] | composite z-score [5] | composite z-score [6] | composite z-score [7] | z-score [8] | composite z-score [9] | composite z-score [10]
COC(=O)[C@@]1(Cc2ccc(F)cc2)[C@H]2c3cc(C(=O)N4CCCC4)n(C)c3C[C@H]2CN1C(=O)c1ccccc1 | 1.18 | 0.155 | 0.404 | 0.779 | 1.69 | 2.15 | 1.34 | -0.234 (inactive) | 0.951 | -0.0645
COc1ccc([Si](C)(C)[C@H]2[C@H](CC(=O)N3CCC[C@H]3CO)O[C@@]3(C(=O)N(Cc4ccc(N5CCC5=O)cc4)c4ccccc43)[C@@H]2C)cc1 | -0.589 | 0.429 | -0.0276 | 0.299 | 0.549 | 0.454 | 1.1 | -4.59 (inactive) | 0.485 | -0.215
COCCOC(=O)N1C(=O)[C@@]2(c3cc(C#CCNC(N)=O)ccc31)[C@H](c1ccc(OCCO)cc1)N1[C@H](c3ccccc3)[C@H](c3ccccc3)OC(=O)[C@H]1[C@@H]2C(=O)NC[C@H](O)c1ccccc1 | -0.0349 | 0.907 | -0.0881 | 0.417 | 1.25 | 0.46 | 0.77 | 0.499 (inactive) | 0.506 | -0.215
O=C1N[C@@H](Cc2ccccc2)C(=O)N2[C@@H]1C[C@@H](C(=O)O)[C@H]2c1ccc(O)cc1 | 0.106 | 0.726 | -0.0773 | 0.473 | 0.0865 | 1.77 | 1.37 | 4.65 (inactive) | 0.661 | -0.257
C=CCN1C(=O)[C@]2(O[C@H](CCO)[C@@H]([Si](C)(C)c3ccc(OC)cc3)[C@@H]2C)c2cc(N3C(=O)COc4ccccc43)ccc21 | 0.174 | -0.142 | -0.0597 | 0.606 | 0.248 | 0.966 | 0.698 | -0.998 (inactive) | -0.0347 | -0.297
CCCC=C(CCC)[C@@H](NC(=O)CCc1ccccc1)c1ccc(C(F)(F)F)cc1 | 0.304 | 0.0979 | 0.0836 | 0.0199 | 1.53 | 1.51 | 0.969 | -0.129 (inactive) | 0.821 | 0.107
COCCCNC(=O)[C@@]1(Sc2ccc(C)cc2)CC(=O)N(Cc2ccccc2Cl)[C@@H]1c1ccc(CO)cc1I | 0.386 | -0.983 | -0.191 | -0.304 | -0.911 | 1.08 | 0.449 | -2.5 (inactive) | -0.431 | -0.0994
COCCOC(=O)N1C(=O)[C@@]2(c3cc(C#CCNC(N)=O)ccc31)[C@H](c1ccc(O)cc1)N1[C@H](c3ccccc3)[C@H](c3ccccc3)OC(=O)[C@H]1[C@@H]2C(N)=O | 0.161 | -0.412 | -0.161 | -0.484 | -2.04 | -0.702 | -0.0682 | 0.0283 (inactive) | -0.567 | -0.39
[N-]=[N+]=NCc1ccccc1[C@H]1OC(c2ccc(OCCCO)cc2)=N[C@@]1(CCS(=O)(=O)c1ccccc1)C(=O)NCc1ccccc1 | 0.174 | 0.447 | 0.138 | 0.914 | 1.53 | 1.33 | 1.24 | -1.68 (inactive) | 0.981 | 1.05
C=CCC(OC(C)=O)[C@@H]1[C@@H](N(Cc2ccc(-c3cccc(C(F)(F)F)c3)o2)C(=O)Cc2ccc(OC)cc2)c2cc(OCCCO)ccc2N1C(=O)Cc1ccc2ccccc2c1 (stereo not given in full) | -0.131 | -0.919 | -0.0715 | -0.139 | -0.696 | 0.465 | 0.113 | -0.734 (inactive) | 0.069 | 0.0505
COCC(=C=CC[C@H](O)c1cccc(OCCO)c1)C[C@H](O)COCc1ccccc1 | 0.0102 | 0.823 | -0.0602 | 0.427 | 0.276 | 1.51 | 1.31 | 0.574 (inactive) | 0.256 | -0.476
COCCOC(=O)N1C(=O)[C@@]2(c3cc(C#CCCO)ccc31)[C@H](C(=O)N1CCCCCCC1)[C@H]1C(=O)O[C@H](c3ccccc3)[C@H](c3ccccc3)N1[C@@H]2c1ccccc1OCCO | 3.32 | 0.659 | 0.688 | 0.473 | 1.43 | 1.85 | 1.18 | 0.253 (inactive) | 3.07 | 0.891
COc1ccc([Si](C)(C)[C@@H]2[C@@H](CCn3cc([C@H](O)c4ccccc4)nn3)O[C@]3(C(=O)N(Cc4cccc(N5C(=O)c6cccc7cccc5c67)c4)c4ccccc43)[C@H]2C)cc1 | 0.022 | -0.362 | -0.146 | -0.472 | -0.643 | 0.173 | 0.741 | -0.814 (inactive) | -0.0472 | -0.309
CN1C(=O)C2C=CC(C(O)c3ccc(I)cc3)N(Nc3ccccc3)C2C1=O (stereo not given) | 0.131 | 0.238 | 0.0253 | 0.846 | 1.26 | 1.56 | 1.24 | 0.266 (inactive) | 0.942 | 0.142
COCCCNC(=O)[C@@]1(c2ccc([N+](=O)[O-])cc2)CC(=O)N(C(C)C)[C@@H]1c1ccc(CO)cc1 | 0.135 | -0.169 | -0.059 | -0.0621 | -0.588 | -0.714 | 0.539 | 0.195 (inactive) | 0.116 | 0.526
C[C@]1(C(=O)O)c2ccccc2C(=O)N(Cc2ccc(OC(F)(F)F)cc2)[C@H]1c1ccc(CO)cc1 | 0.592 | -0.139 | -0.0442 | -0.106 | -0.0052 | 0.787 | 0.509 | -1.27 (inactive) | 0.302 | -0.226
[N-]=[N+]=Nc1ccccc1[C@@H]1OC(c2ccc(OCCCO)cc2)=N[C@]1(Cc1ccccc1)C(=O)NCc1ccccc1 | 0.97 | 1.72 | 0.0653 | 0.371 | 1.59 | 1.6 | 1.2 | -1.2 (inactive) | 1.21 | 0.0614
O=C1C2C=CC(C(O)c3ccc(I)cc3)N(Nc3ccccc3)C2C(=O)N1c1ccccc1 (stereo not given) | 0.996 | 0.404 | 0.106 | 0.368 | 1.54 | 2.13 | 1.22 | -1.92 (inactive) | 1.27 | -0.0988
CC(C)C(=C=CC[C@H](O)c1cccc(OCCO)c1)CCO | -0.068 | 1.33 | -0.0937 | -0.194 | -0.379 | -0.356 | -0.403 | 0.163 (inactive) | -0.045 | -0.287
CC(C)C[C@@H]1NC(=O)CNC(=O)[C@@]23C(=O)N[C@@H](Cc4ccccc4)C2[C@H](C)[C@@]2(C)O[C@H]2C3/C=C/C/C=C\CNC1=O (stereo not given in full) | -0.454 | 0.109 | -0.087 | 0.68 | 0.429 | 0.345 | 0.919 | 1.4 (inactive) | 0.0427 | -0.171
[N-]=[N+]=Nc1ccccc1C[C@]1(C(=O)O)N=C(c2ccc(OCCCO)cc2)O[C@H]1c1ccccc1N=[N+]=[N-] | 0.951 | 0.618 | 0.0857 | 0.619 | 1.23 | 1 | 1.04 | -1.57 (inactive) | 0.992 | 0.543
CC(C)C[C@@H]1NC(=O)[C@@]23C(=O)N[C@@H](Cc4ccccc4)C2[C@H](C)[C@@]2(C)O[C@H]2C3/C=C/C/C=C\CNC(=O)[C@@H](C)NC1=O (stereo not given in full) | -0.296 | 0.183 | -0.0963 | 0.392 | -0.211 | 1.1 | -0.483 | 0.677 (inactive) | -0.414 | -0.12
C=C(COC)C(=O)CC[C@H](OC(C)=O)c1ccc(OCCO)cc1 | -0.198 | -0.722 | -0.0533 | 1.21 | -0.189 | -0.0732 | 1.1 | 1.08 (inactive) | 0.375 | -0.191
COc1ccc(C#Cc2ccc3c(c2)[C@]2(C(=O)N3)[C@H](C(=O)N3CCCCCCC3)[C@H]3C(=O)O[C@H](c4ccccc4)[C@H](c4ccccc4)N3[C@@H]2c2ccc(O)cc2)cc1 | 2.46 | 0.578 | 0.102 | 0.295 | 0.97 | -0.234 | 1.24 | 0.626 (inactive) | 2.24 | 0.606
C[C@]1(C(=O)NCC(F)(F)F)c2ccccc2C(=O)N(Cc2ccccc2)[C@H]1c1ccc(CO)cc1 | 0.472 | -1.34 | -0.167 | -0.358 | -1.52 | 0.794 | 0.711 | -1.48 (inactive) | -0.0961 | -0.0003
Cc1ccc(S[C@]2(C(=O)NCc3ccccc3)CC(=O)N(Cc3cc(C(F)(F)F)cc(C(F)(F)F)c3)[C@@H]2c2ccc(CO)cc2I)cc1 | 0.436 | -0.3 | -0.0767 | -1.03 | -1.44 | 1.11 | 0.623 | -0.452 (inactive) | -0.292 | -0.132
COc1ccc(CCNC(=O)[C@@]2(Cc3ccccc3I)c3ccccc3C(=O)N(Cc3ccccc3Cl)[C@H]2c2ccc(CO)cc2)cc1 | 0.696 | 0.348 | 0.189 | 0.0625 | 0.0077 | 1.8 | 1.22 | -3.44 (inactive) | 0.262 | 0.674
CN(C)CCCC[C@@H]1NC(=O)[C@@H]2C[C@H](C(=O)O)[C@H](c3cccc(OCCO)c3)N2C1=O | 0.119 | -0.326 | -0.186 | -0.392 | -0.561 | -0.579 | -0.106 | 1.3 (inactive) | -0.124 | -0.175
C=C(COC)/C(=C/C[C@@H](OC(=O)c1ccncc1)c1ccccc1OCCO)c1cc(C(=O)OC)ccc1OC | 0.232 | -0.72 | -0.0718 | 0.263 | -0.381 | -0.33 | 0.851 | -1.87 (inactive) | -0.3 | -0.0645
